The record followed here is PubChem BioAssay.

Each structure is given as a SMILES string. Unmarked numbers belong to inactive results. For some of these results: Entries with a potency or affinity are not part of this list. Calls of active or inactive are those of the source. Unless noted, the rule behind the calls is not given here.

A short description of assay [1]: antimalarial activity against Dd2 strain (AID 2302;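 active = growth inhibition above 50% at the single 2 µM test dose, taken to imply half-maximal potency below 2 µM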;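 note: 0% = DMSO untreated growth and 100% = chloroquine plus artemisinin killed control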). The following applies: P. falciparum Dd2 in RBCs, LDH growth readout, 72 h; at 2 µM; active compounds read high.
The nature of assay [2]: human hepatoma cell viability loss – ATP luminescence, cytotoxicity control for P. falciparum antimalarial project, primary screen (AID 2303;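 active = inhibition above 50%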;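 note: 0% = DMSO wells and 100% = digitonin-killed cells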). Particulars: HepG2 viability, 24-48 h, at 10 µM, active compounds read high.
Assay [3] addresses L-lactate dehydrogenase (Plasmodium falciparum (isolate CDC / Honduras)) (UniProt Q27743). Nature of the assay: PfLDH activity inhibition – cell lysate, 3D7 strain, counter-screen for P. falciparum growth inhibition project (AID 2304).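 Note: 0% = vehicle and 100% = reference inhibitor.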 Particulars: P. falciparum 3D7 crude extract, LDH APAD/NBT absorbance; at 2 µM; active compounds read high.
Assay [4] in a line: inhibition of 3D7 malaria parasite growth – strain 3D7 (AID 2306).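 Note: 0% = DMSO wells and 100% = chloroquine plus artemisinin control wells.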 The following applies: P. falciparum 3D7 erythrocytic growth, LDH absorbance, 72 h; at 2 µM; active compounds read high.
The target of assay [5] is Calcium-dependent protein kinase 1 (Plasmodium falciparum (isolate 3D7)) (UniProt P62344). The assay can be described thus: PfCDPK1 kinase inhibitors, biochemical, TCAMS library (AID 1159585; cut-off not given, nearly all actives have IC50 up to about 0.98 µM;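 note: inhibitors leave more ATP so luminescence rises with inhibition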). The following applies: recombinant PfCDPK1, Kinase-Glo ATP depletion luminescence.
Chain of Calcium-dependent protein kinase 1 (Plasmodium falciparum (isolate 3D7)) (P62344 whole entry, looked up): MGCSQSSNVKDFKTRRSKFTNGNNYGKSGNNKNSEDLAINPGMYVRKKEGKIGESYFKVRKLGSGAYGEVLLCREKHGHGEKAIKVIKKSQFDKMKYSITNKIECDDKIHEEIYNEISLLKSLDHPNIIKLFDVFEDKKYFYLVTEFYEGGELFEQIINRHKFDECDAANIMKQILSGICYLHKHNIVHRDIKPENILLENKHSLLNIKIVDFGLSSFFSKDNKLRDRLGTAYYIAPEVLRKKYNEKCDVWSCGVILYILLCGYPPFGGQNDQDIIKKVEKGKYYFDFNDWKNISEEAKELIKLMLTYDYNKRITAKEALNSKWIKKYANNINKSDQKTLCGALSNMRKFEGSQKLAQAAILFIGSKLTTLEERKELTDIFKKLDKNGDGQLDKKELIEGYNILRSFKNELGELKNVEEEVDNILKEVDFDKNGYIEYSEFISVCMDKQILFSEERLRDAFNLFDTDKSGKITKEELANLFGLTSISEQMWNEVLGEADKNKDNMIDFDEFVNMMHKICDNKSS
Assay [6] concerns the target Plasmodium falciparum protein kinase 6 (PK6, PF3D7_1337100) (UniProt Q8IDW1). Nature of the assay: PfPK6 kinase inhibitors, biochemical, TCAMS library (AID 1159586). The following applies: recombinant PfPK6, Kinase-Glo ATP depletion luminescence. On the technique in general: Kinase-Glo measures the ATP left after a reaction by luminescence.
The target of assay [7] is Protein kinase 7 (PK7), Plasmodium falciparum 3D7 (PF3D7_0213400) (UniProt Q7YTF7). Nature of the assay: inhibition of Plasmodium PK7 catalytic activity – biochemical, TCAMS antimalarial set, Kinase-Glo luminescence (AID 1159587). Particulars: recombinant PfPK7, Kinase-Glo ATP depletion luminescence.
Chain of Protein kinase 7 (PK7), Plasmodium falciparum 3D7 (PF3D7_0213400) (Q7YTF7 1-343): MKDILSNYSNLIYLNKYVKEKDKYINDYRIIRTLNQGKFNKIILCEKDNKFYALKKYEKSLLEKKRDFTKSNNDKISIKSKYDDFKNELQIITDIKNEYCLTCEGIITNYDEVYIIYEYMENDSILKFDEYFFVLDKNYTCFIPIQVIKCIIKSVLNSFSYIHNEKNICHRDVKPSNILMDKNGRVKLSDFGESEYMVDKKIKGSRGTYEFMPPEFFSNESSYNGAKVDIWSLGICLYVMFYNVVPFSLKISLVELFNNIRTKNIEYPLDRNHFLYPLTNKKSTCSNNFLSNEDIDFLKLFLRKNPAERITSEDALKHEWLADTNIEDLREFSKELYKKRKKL
Assay [8] concerns the target Calcium-dependent protein kinase 4 (Plasmodium falciparum (isolate 3D7)) (UniProt Q8IBS5). The assay can be described thus: PfCDPK4 kinase inhibitors, biochemical, TCAMS library (AID 1159588; cut-off not given, nearly all actives have IC50 up to about 0.91 µM). Particulars: recombinant PfCDPK4, Kinase-Glo ATP depletion luminescence.

Chain of L-lactate dehydrogenase (Plasmodium falciparum (isolate CDC / Honduras)) (Q27743 whole entry, looked up): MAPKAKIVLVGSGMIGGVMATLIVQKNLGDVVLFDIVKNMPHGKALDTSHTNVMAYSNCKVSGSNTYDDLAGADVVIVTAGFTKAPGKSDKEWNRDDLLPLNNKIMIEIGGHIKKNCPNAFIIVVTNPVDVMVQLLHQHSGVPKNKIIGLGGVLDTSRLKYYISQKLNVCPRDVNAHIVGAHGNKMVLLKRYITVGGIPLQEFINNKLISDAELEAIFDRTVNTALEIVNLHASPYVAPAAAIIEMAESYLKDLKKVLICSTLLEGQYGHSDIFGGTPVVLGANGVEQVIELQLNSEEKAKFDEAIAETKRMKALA
Chain of Plasmodium falciparum protein kinase 6 (PK6, PF3D7_1337100) (Q8IDW1 1-305): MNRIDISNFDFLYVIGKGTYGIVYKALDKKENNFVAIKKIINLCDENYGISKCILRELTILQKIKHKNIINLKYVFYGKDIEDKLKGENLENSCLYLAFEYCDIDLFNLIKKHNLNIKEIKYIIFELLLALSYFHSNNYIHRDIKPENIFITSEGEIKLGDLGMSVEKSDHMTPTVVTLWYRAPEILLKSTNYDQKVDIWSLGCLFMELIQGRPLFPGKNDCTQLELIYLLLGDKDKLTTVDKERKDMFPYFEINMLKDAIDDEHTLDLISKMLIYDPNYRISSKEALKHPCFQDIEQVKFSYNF
Chain of Calcium-dependent protein kinase 4 (Plasmodium falciparum (isolate 3D7)) (Q8IBS5 whole entry, looked up): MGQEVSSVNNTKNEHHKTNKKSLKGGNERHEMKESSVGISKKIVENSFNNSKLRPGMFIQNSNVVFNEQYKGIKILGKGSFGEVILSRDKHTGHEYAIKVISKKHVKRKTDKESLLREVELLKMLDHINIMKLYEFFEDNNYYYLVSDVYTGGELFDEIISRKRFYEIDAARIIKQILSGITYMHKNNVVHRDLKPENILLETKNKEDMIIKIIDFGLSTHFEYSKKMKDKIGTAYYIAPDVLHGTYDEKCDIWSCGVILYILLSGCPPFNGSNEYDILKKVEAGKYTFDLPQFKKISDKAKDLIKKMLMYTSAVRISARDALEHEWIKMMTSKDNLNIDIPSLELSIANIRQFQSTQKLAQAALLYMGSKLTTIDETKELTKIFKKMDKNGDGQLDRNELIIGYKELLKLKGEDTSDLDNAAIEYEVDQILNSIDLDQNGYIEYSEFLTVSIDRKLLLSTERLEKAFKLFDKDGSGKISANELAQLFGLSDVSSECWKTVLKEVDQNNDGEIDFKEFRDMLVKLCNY

As to `CN=C(Nc1c(Cl)cccc1Cl)N(C)C`, the growth inhibition in assay [1] is 1%; in assay [4] it was 98% (active). Moreover, the inhibition in assay [2] was -12%; in assay [3], -1%. Further, the outcome in assay [5], in assay [6], in assay [7] and in assay [8] was inactive.
Consider `COc1ccc(O)cc1/C=N/Nc1ccnc2cc(Cl)ccc12`, for which the growth inhibition in assay [1] was 92% (active); in assay [4], 103% (active). The values for the inhibition in assay [2] and in assay [3] were -5% and 3%, respectively. Besides, the outcome in assay [5], in assay [6], in assay [7] and in assay [8] was inactive.
Turning to `N=C(N)c1ccc(Oc2ccc(C(=N)N)cc2)cc1`, the growth inhibition in assay [1] is 85% (active); in assay [4] it was 92% (active). Moreover, the results for the inhibition in assay [2] and in assay [3] were 18% and -3%, respectively. For the same compound, the outcome in assay [5], in assay [6], in assay [7] and in assay [8] was inactive.
Turning to `CCNc1cc(C(=O)N[C@@H](Cc2ccccc2)[C@H](O)CNCc2cccc(-c3cncnc3)c2)cc(N2CCCC2=O)c1`, the growth inhibition was 96% (active) in assay [1] and 97% (active) in assay [4]. For the same compound, the inhibition in assay [2] was 5%; in assay [3] it was 2%. The result in assay [5], in assay [6], in assay [7] and in assay [8] was inactive.
For the compound `COc1ccc(C(=O)CCC(=O)N(CCC2CCCN2C)Cc2ccc(-c3ccc(CNCCc4ccc(S(C)(=O)=O)cc4)cn3)cc2)cc1F` (stereo not given), the growth inhibition is 45% in assay [1] and 93% (active) in assay [4]. Moreover, the inhibition in assay [2] is 13%; in assay [3], -2%. The result in assay [5], in assay [6], in assay [7] and in assay [8] was inactive.
On to `COc1ccc2c(NN=Cc3cccnc3)ccnc2c1`, for which the growth inhibition was 26% in assay [1] and 97% (active) in assay [4]. The inhibition in assay [2] was 3%; in assay [3], -4%. Also, the outcome in assay [5], in assay [6], in assay [7] and in assay [8] was inactive.
On to `O=C(CNc1ccc(Cl)c(S(=O)(=O)N2CCCC2)c1)Nc1ccc(Br)cc1F`, for which the growth inhibition in assay [1] is 97% (active); in assay [4], 99% (active). Also, the inhibition was 18% in assay [2] and 4% in assay [3]. The result in assay [5], in assay [6], in assay [7] and in assay [8] was inactive.
For `COc1ccc2c(NN=Cc3cccc(F)c3)cc(C)nc2c1`, the growth inhibition is 100% (active) in assay [1] and 101% (active) in assay [4]. Moreover, the inhibition was 17% in assay [2] and -4% in assay [3]. The result in assay [5], in assay [6], in assay [7] and in assay [8] was inactive.
In the case of `CC(C)C[C@@H](C(=O)Nc1ccc(Cc2ccc(NC(=O)[C@H](CC(C)C)N(C)C(=O)OC(C)(C)C)cc2)cc1)N(C)C(=O)OC(C)(C)C`, the growth inhibition was 57% (active) in assay [1] and 92% (active) in assay [4]. For the same compound, the values for the inhibition in assay [2] and in assay [3] were 17% and 2%, respectively. Also, the outcome in assay [5], in assay [6], in assay [7] and in assay [8] was inactive.
Take `CN(C)CCNc1nccc(N2CCc3ncnc(Nc4ccc(OCc5cccc(F)c5)c(Cl)c4)c3C2)n1`: the values for the growth inhibition in assay [1] and in assay [4] were 97% (active) and 100% (active), respectively. The results for the inhibition in assay [2] and in assay [3] were 65% (active) and 6%, respectively. Moreover, the result in assay [5], in assay [6], in assay [7] and in assay [8] was inactive.
In the case of `COc1cc(OCCCCCCON2C(N)=NC(N)=NC2(C)C)cc(OC)c1OC`, the figures for the growth inhibition in assay [1] and in assay [4] were 93% (active) and 94% (active), respectively. Also, the inhibition in assay [2] is 41%; in assay [3], -5%. Moreover, the result in assay [5], in assay [6], in assay [7] and in assay [8] was inactive.
As to `Cc1ccc(N2CCc3c(-c4cc5cccnc5nc4C)cc(C)nc32)c(Cl)c1`, the growth inhibition in assay [1] was 90% (active); in assay [4], 96% (active). Further, the inhibition was -14% in assay [2] and 3% in assay [3]. The result in assay [5], in assay [6], in assay [7] and in assay [8] was inactive.
On to `CCOC(=O)c1[nH]c(-c2cc(Cl)nc(Cl)c2)nc1NC(=S)NCCCN1CCOCC1`, for which the growth inhibition in assay [1] was 71% (active); in assay [4] it was 89% (active). In addition, the inhibition in assay [2] is 13%; in assay [3], 3%. The result in assay [5], in assay [6], in assay [7] and in assay [8] was inactive.
Consider `Cn1c(=N)cc(-c2ccc(Br)cc2)c2c(=O)[nH]c(N)nc21`, for which the figures for the growth inhibition in assay [1] and in assay [4] were 57% (active) and 80% (active), respectively. Also, the inhibition in assay [2] is 5%; in assay [3], 1%. Moreover, the outcome in assay [5], in assay [6], in assay [7] and in assay [8] was inactive.
In the case of `N#Cc1ccc(CN2CCC(Oc3ccc(NC(=O)c4cccs4)cc3)CC2)cc1`, the growth inhibition in assay [1] is 82% (active); in assay [4] it was 83% (active). Also, the inhibition is 10% in assay [2] and -3% in assay [3]. Moreover, the outcome in assay [5], in assay [6], in assay [7] and in assay [8] was inactive.
For `N#Cc1ccc(-c2ccc(C(=O)NC3CCN(CCN4CCC(c5cn(CCOC6CCCCO6)c6ccccc56)CC4)CC3)cc2)cc1` (stereo not given), the results for the growth inhibition in assay [1] and in assay [4] were 86% (active) and 99% (active), respectively. Further, the inhibition in assay [2] is 48%; in assay [3], 2%. Also, the result in assay [5], in assay [6], in assay [7] and in assay [8] was inactive.
On to `O=C(Nc1cccc(C(F)(F)F)c1)c1cc([N+](=O)[O-])cc2cn[nH]c12`, for which the values for the growth inhibition in assay [1] and in assay [4] were 69% (active) and 101% (active), respectively. In addition, the inhibition in assay [2] was 60% (active); in assay [3], 3%. In addition, the result in assay [5], in assay [6], in assay [7] and in assay [8] was inactive.
With `COc1ccccc1-c1cccc2c(NC(=O)Nc3ccc4nccc(N5CCN(C)CC5)c4c3)ccnc12`, the growth inhibition in assay [1] is 34%; in assay [4], 94% (active). Besides, the inhibition was 3% in assay [2] and 5% in assay [3]. For the same compound, the outcome in assay [5], in assay [6], in assay [7] and in assay [8] was inactive.
With `COc1c(OC)c(OC)c2ccccc2c1CCNCCCCNCCc1c(OC)c(OC)c(OC)c2ccccc12`, the growth inhibition was 72% (active) in assay [1] and 99% (active) in assay [4]. Moreover, the inhibition in assay [2] was 100% (active); in assay [3] it was -3%. Further, the outcome in assay [5], in assay [6], in assay [7] and in assay [8] was inactive.
Turning to `Cc1[nH]c(C)c(-c2ccc(-c3ccc(Cl)cc3)nc2)c(=O)c1Br`, the growth inhibition in assay [1] was 96% (active); in assay [4], 97% (active). Besides, the inhibition was 21% in assay [2] and 3% in assay [3]. Further, the outcome in assay [5], in assay [6], in assay [7] and in assay [8] was inactive.

What is called inhibition is the drop in the measured response relative to a control, in per cent.
